# From the supplement of paper PMC12282887
# ± gives the standard deviation of the averaged measurements.
# Columns and labels:
# Assay in all cases: promoter activity interaction Z-score (Lux/OD deviation from empty-vector control); higher = stronger promoter induction by the compound
# [1] = tested on: E. coli BW25113 acrABp lux reporter
# Method in brief: (§1)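 At 37°C, E. coli BW25113 reporter cultures in 40 µl LB Lennox in 384-well plates were read for OD600 and luminescence every 30 min for 12 h. Windows were 0–8 h for wild type and 1–9 h for deletion strains, and wells under 10% of the median growth value were removed. The score is the Z-transformed residual of growth-normalised luminescence against a control fit.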
# [2] = tested on: E. coli BW25113 micFp lux reporter
# Method in brief: as §1
# [3] = tested on: E. coli BW25113 ompFp lux reporter
# Method in brief: as §1
# [4] = tested on: E. coli BW25113 robp lux reporter
# Method in brief: as §1
# [5] = tested on: E. coli BW25113 soxSp lux reporter
# Method in brief: as §1
# [6] = tested on: E. coli BW25113 tolCp lux reporter
# Method in brief: as §1
# [7] = 19 µg/ml, genetic background: wild type
# [8] = 19 µg/ml, genetic background: ΔmarA
# [9] = 19 µg/ml, genetic background: Δrob
# [10] = 19 µg/ml, genetic background: ΔsoxS
# [11] = 38 µg/ml, genetic background: wild type
# [12] = 38 µg/ml, genetic background: ΔmarA
# [13] = 38 µg/ml, genetic background: Δrob
# [14] = 38 µg/ml, genetic background: ΔsoxS
# [15] = 76.1 µg/ml, genetic background: wild type
# [16] = 76.1 µg/ml, genetic background: ΔmarA
# [17] = 76.1 µg/ml, genetic background: Δrob
# [18] = 76.1 µg/ml, genetic background: ΔsoxS
# [19] = 152.1 µg/ml, genetic background: wild type
# [20] = 152.1 µg/ml, genetic background: ΔmarA
# [21] = 152.1 µg/ml, genetic background: Δrob
# [22] = 152.1 µg/ml, genetic background: ΔsoxS
smiles,measurement,setting,value
COc1cc(C=O)ccc1O [Vanillin],promoter activity interaction Z-score,[1]; [7],-0.0924 ± 0.22
same,promoter activity interaction Z-score,[1]; [8],-1.01 ± 0.36
same,promoter activity interaction Z-score,[1]; [9],-0.237 ± 0.036
same,promoter activity interaction Z-score,[1]; [10],-0.38 ± 0.04
same,promoter activity interaction Z-score,[1]; [11],-0.3 ± 0.17
same,promoter activity interaction Z-score,[1]; [12],0.134 ± 0.85
same,promoter activity interaction Z-score,[1]; [13],-0.312 ± 0.14
same,promoter activity interaction Z-score,[1]; [14],-0.79 ± 0.35
same,promoter activity interaction Z-score,[1]; [15],-0.108 ± 0.02
same,promoter activity interaction Z-score,[1]; [16],-0.501 ± 0.51
same,promoter activity interaction Z-score,[1]; [17],-0.406 ± 0.017
same,promoter activity interaction Z-score,[1]; [18],-0.409 ± 0.11
same,promoter activity interaction Z-score,[1]; [19],0.0819 ± 0.4
same,promoter activity interaction Z-score,[1]; [20],-0.204 ± 0.85
same,promoter activity interaction Z-score,[1]; [21],-0.28 ± 0.056
same,promoter activity interaction Z-score,[1]; [22],-0.339 ± 0.24
same,promoter activity interaction Z-score,[2]; [7],0.414 ± 0.3
same,promoter activity interaction Z-score,[2]; [8],0.0708 ± 0.21
same,promoter activity interaction Z-score,[2]; [9],0.348 ± 0.34
same,promoter activity interaction Z-score,[2]; [10],0.261 ± 0.29
same,promoter activity interaction Z-score,[2]; [11],0.827 ± 0.47
same,promoter activity interaction Z-score,[2]; [12],0.117 ± 0.12
same,promoter activity interaction Z-score,[2]; [13],0.608 ± 0.26
same,promoter activity interaction Z-score,[2]; [14],0.255 ± 0.57
same,promoter activity interaction Z-score,[2]; [15],1.55 ± 0.57
same,promoter activity interaction Z-score,[2]; [16],0.0617 ± 0.059
same,promoter activity interaction Z-score,[2]; [17],0.54 ± 0.19
same,promoter activity interaction Z-score,[2]; [18],0.822 ± 0.14
same,promoter activity interaction Z-score,[2]; [19],1.67 ± 0.3
same,promoter activity interaction Z-score,[2]; [20],0.484 ± 0.14
same,promoter activity interaction Z-score,[2]; [21],1.27 ± 0.44
same,promoter activity interaction Z-score,[2]; [22],1.36 ± 0.11
same,promoter activity interaction Z-score,[3]; [7],-0.994 ± 0.24
same,promoter activity interaction Z-score,[3]; [8],-1.33 ± 0.62
same,promoter activity interaction Z-score,[3]; [9],-1.05 ± 0.28
same,promoter activity interaction Z-score,[3]; [10],-0.69 ± 0.026
same,promoter activity interaction Z-score,[3]; [11],-0.89 ± 0.22
same,promoter activity interaction Z-score,[3]; [12],-1.03 ± 0.49
same,promoter activity interaction Z-score,[3]; [13],-0.857 ± 0.061
same,promoter activity interaction Z-score,[3]; [14],-0.75 ± 0.044
same,promoter activity interaction Z-score,[3]; [15],-0.551 ± 0.35
same,promoter activity interaction Z-score,[3]; [16],-1.2 ± 0.46
same,promoter activity interaction Z-score,[3]; [17],-0.873 ± 0.084
same,promoter activity interaction Z-score,[3]; [18],-0.372 ± 0.057
same,promoter activity interaction Z-score,[3]; [19],-0.504 ± 0.27
same,promoter activity interaction Z-score,[3]; [20],-0.917 ± 0.56
same,promoter activity interaction Z-score,[3]; [21],-0.507 ± 0.057
same,promoter activity interaction Z-score,[3]; [22],0.0107 ± 0.52
same,promoter activity interaction Z-score,[4]; [7],-0.0267 ± 0.12
same,promoter activity interaction Z-score,[4]; [8],-0.748 ± 0.21
same,promoter activity interaction Z-score,[4]; [9],-0.428 ± 0.024
same,promoter activity interaction Z-score,[4]; [10],-0.184 ± 0.93
same,promoter activity interaction Z-score,[4]; [11],-0.354 ± 0.066
same,promoter activity interaction Z-score,[4]; [12],0.11 ± 0.23
same,promoter activity interaction Z-score,[4]; [13],-0.287 ± 0.54
same,promoter activity interaction Z-score,[4]; [14],-0.138 ± 0.42
same,promoter activity interaction Z-score,[4]; [15],-0.265 ± 0.18
same,promoter activity interaction Z-score,[4]; [16],-0.307 ± 0.11
same,promoter activity interaction Z-score,[4]; [17],-0.399 ± 0.16
same,promoter activity interaction Z-score,[4]; [18],-0.0986 ± 0.36
same,promoter activity interaction Z-score,[4]; [19],0.841 ± 1.6
same,promoter activity interaction Z-score,[4]; [20],0.111 ± 0.07
same,promoter activity interaction Z-score,[4]; [21],-0.463 ± 0.3
same,promoter activity interaction Z-score,[4]; [22],0.223 ± 0.32
same,promoter activity interaction Z-score,[5]; [7],-0.29 ± 0.1
same,promoter activity interaction Z-score,[5]; [8],-0.185 ± 0.056
same,promoter activity interaction Z-score,[5]; [9],0.0115 ± 0.23
same,promoter activity interaction Z-score,[5]; [10],-0.409 ± 0.11
same,promoter activity interaction Z-score,[5]; [11],-0.279 ± 0.037
same,promoter activity interaction Z-score,[5]; [12],-0.201 ± 0.018
same,promoter activity interaction Z-score,[5]; [13],0.0294 ± 0.17
same,promoter activity interaction Z-score,[5]; [14],-0.314 ± 0.082
same,promoter activity interaction Z-score,[5]; [15],-0.117 ± 0.062
same,promoter activity interaction Z-score,[5]; [16],-0.32 ± 0.06
same,promoter activity interaction Z-score,[5]; [17],-0.186 ± 0.072
same,promoter activity interaction Z-score,[5]; [18],-0.321 ± 0.11
same,promoter activity interaction Z-score,[5]; [19],-0.196 ± 0.03
same,promoter activity interaction Z-score,[5]; [20],-0.205 ± 0.12
same,promoter activity interaction Z-score,[5]; [21],-0.225 ± 0.11
same,promoter activity interaction Z-score,[5]; [22],-0.367 ± 0.18
same,promoter activity interaction Z-score,[6]; [7],0.0479 ± 0.73
same,promoter activity interaction Z-score,[6]; [8],-0.119 ± 0.31
same,promoter activity interaction Z-score,[6]; [9],0.58 ± 0.34
same,promoter activity interaction Z-score,[6]; [10],0.597 ± 0.78
same,promoter activity interaction Z-score,[6]; [11],0.657 ± 0.53
same,promoter activity interaction Z-score,[6]; [12],0.25 ± 0.54
same,promoter activity interaction Z-score,[6]; [13],0.749 ± 0.62
same,promoter activity interaction Z-score,[6]; [14],-0.627 ± 0.44
same,promoter activity interaction Z-score,[6]; [15],0.993 ± 0.047
same,promoter activity interaction Z-score,[6]; [16],-0.352 ± 0.71
same,promoter activity interaction Z-score,[6]; [17],-0.533 ± 0.45
same,promoter activity interaction Z-score,[6]; [18],0.305 ± 0.97
same,promoter activity interaction Z-score,[6]; [19],-0.199 ± 0.18
same,promoter activity interaction Z-score,[6]; [20],-0.469 ± 1
same,promoter activity interaction Z-score,[6]; [21],0.503 ± 0.78
same,promoter activity interaction Z-score,[6]; [22],1.07 ± 1.8
